The text below walks through data of article PMC7862700, “An all-to-all approach to the identification of sequence-specific readers for epigenetic DNA modifications on cytosine”.

Holding throughout (test): DAPPL (digital affinity profiling via proximity ligation, sequencing); 10 mM Tris-HCl pH 7.5, 50 mM NaCl, 1 mM DTT, 4% glycerol, room temperature, 30 min; GST-TFs on glutathione beads, 16-mer random dsDNA library, 0.1% formaldehyde crosslink after washing; high values mean tight binding
Holding throughout (conditions): protein: recombinant; tags: N-terminal GST; dsDNA, one strand shown

Experiment [1] addresses T1, ETV2 (Homo sapiens, UniProt O00321 1-342).
T1 sequence: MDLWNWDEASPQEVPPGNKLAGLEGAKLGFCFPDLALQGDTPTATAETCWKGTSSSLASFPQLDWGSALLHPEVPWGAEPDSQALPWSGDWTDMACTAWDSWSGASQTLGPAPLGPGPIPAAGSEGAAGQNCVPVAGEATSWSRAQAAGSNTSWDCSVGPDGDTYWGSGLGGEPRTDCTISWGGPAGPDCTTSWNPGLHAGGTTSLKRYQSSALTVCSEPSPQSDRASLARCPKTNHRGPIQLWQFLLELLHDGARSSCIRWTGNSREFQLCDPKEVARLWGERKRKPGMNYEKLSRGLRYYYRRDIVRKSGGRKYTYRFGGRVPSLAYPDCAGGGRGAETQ
The procedure, abridged: (§1)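 GST fusions of human transcription factors were expressed in yeast and captured with glutathione beads. Once given DNA barcodes and pooled alongside a tag-only sample, they were incubated for 30 min at room temperature with 200 nmole of a random double-stranded 16-mer DNA library in Tris/NaCl/DTT/glycerol buffer, then washed, crosslinked (0.1% formaldehyde), proximity-ligated, PCR-amplified and sequenced on an Illumina NextSeq500. The binding signal of each hexamer is its read frequency for a factor divided by its frequency for the tag-only sample.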

The target of experiment [2] is T2, ELF3 (Homo sapiens, UniProt P78545 1-371).
T2 sequence: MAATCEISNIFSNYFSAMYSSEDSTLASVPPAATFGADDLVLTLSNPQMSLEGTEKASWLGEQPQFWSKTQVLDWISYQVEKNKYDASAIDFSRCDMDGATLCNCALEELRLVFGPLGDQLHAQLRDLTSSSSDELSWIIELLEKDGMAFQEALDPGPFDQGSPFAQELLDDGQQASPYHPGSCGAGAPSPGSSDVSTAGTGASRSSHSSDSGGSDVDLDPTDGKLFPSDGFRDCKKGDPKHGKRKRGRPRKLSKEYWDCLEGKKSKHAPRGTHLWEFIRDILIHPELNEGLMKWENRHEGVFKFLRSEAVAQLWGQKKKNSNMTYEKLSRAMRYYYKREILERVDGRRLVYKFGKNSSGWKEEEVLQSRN
A digest of the protocol: as §1

For experiment [3], the target named is ETV1 (Homo sapiens, UniProt P50549 1-477). A digest of the protocol:
as §1

Experiment [4] concerns the target T3, ERF (Homo sapiens, UniProt P50548 1-548).
T3 sequence: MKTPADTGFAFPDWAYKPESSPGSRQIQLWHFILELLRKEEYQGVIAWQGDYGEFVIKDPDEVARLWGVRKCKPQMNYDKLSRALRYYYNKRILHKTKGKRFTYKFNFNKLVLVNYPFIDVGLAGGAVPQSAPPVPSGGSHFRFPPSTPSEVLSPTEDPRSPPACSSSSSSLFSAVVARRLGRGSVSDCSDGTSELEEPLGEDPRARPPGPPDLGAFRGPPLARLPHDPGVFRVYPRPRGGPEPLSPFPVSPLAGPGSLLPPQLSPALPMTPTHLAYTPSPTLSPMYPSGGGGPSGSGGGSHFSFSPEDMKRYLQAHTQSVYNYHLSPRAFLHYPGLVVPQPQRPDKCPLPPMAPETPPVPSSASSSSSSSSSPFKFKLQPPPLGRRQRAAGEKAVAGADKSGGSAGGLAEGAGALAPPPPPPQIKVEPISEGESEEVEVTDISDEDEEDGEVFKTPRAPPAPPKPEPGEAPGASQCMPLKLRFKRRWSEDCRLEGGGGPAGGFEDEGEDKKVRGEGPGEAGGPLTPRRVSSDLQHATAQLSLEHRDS
The procedure, abridged:
as §1

In experiment [5] the target is T4, ETV3L (Homo sapiens, UniProt Q6ZN32 1-361).
T4 sequence: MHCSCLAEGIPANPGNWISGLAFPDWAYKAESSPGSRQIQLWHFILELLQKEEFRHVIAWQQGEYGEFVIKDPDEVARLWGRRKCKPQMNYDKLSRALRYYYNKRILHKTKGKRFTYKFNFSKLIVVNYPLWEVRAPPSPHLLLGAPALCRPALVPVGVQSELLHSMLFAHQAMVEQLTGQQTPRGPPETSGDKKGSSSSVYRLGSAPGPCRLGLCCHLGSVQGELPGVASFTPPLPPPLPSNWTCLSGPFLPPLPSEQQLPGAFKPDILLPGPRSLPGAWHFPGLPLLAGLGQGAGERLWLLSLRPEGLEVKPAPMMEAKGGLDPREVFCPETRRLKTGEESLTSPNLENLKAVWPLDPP
A digest of the protocol: as §1

Experiment [6] concerns the target T5, ETS2 (Homo sapiens, UniProt P15036 1-469).
T5 sequence: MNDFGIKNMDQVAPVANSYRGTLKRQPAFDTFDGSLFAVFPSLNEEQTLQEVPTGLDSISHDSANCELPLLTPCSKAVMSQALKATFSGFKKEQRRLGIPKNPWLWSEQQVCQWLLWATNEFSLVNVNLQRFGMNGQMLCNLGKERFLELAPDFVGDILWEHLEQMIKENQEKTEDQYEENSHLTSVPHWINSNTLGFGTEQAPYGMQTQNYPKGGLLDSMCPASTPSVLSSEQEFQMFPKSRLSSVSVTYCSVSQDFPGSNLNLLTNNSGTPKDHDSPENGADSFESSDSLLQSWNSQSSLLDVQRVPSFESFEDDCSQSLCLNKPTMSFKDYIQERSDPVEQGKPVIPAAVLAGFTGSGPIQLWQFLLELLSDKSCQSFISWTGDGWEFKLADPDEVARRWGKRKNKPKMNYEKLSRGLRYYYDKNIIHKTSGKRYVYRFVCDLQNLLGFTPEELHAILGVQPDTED
The procedure, abridged:
as §1

Experiment [7] deals with T6, SPDEF (Homo sapiens, UniProt O95238 1-335).
T6 sequence: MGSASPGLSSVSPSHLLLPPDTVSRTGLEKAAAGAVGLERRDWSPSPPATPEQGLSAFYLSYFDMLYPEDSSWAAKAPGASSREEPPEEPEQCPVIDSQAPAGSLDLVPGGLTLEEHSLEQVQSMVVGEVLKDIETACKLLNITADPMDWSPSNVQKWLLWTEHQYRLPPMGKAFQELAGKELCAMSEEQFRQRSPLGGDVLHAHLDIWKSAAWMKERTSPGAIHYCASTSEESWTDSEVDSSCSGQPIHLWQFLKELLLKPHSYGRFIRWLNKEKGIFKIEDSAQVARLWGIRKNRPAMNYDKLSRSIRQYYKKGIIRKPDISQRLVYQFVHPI
A digest of the protocol: as §1

Experiment [8] has as its target T7, ETV7 (Homo sapiens, UniProt Q9Y603 1-341).
T7 sequence: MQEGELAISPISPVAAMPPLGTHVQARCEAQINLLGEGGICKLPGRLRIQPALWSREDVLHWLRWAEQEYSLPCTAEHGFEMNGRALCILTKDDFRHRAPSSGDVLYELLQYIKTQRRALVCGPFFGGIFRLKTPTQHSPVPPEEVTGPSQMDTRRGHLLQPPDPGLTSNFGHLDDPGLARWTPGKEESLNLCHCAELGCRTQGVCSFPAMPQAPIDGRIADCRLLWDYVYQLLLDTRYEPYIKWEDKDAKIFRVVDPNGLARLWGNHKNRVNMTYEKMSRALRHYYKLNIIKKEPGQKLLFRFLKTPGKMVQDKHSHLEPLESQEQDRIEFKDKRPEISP
The procedure, abridged: as §1

For experiment [9], the target named is T8, ETV3 (Homo sapiens, UniProt P41162-2 1-143).
T8 sequence: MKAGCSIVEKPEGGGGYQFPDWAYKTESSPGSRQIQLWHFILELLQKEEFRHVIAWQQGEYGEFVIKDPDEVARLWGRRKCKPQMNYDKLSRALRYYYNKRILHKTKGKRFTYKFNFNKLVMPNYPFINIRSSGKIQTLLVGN
The procedure, abridged:
as §1

Experiment [10] addresses ETV6 (Homo sapiens, UniProt P41212 1-452). A digest of the protocol:
as §1

Chain of ETV1 (P50549 whole entry): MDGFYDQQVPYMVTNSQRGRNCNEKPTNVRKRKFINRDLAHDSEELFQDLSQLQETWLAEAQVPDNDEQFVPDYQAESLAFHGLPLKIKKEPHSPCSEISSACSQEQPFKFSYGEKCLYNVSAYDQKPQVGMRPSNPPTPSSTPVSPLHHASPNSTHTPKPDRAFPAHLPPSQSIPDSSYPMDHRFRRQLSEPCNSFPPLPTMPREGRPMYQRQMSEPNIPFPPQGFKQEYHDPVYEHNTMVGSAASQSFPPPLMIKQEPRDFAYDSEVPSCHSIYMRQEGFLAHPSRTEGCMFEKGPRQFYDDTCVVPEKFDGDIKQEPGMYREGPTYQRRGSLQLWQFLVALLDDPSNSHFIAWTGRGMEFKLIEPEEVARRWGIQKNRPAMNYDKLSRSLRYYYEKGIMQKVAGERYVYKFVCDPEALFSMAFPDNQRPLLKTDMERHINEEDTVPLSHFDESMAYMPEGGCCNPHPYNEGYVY
Chain of ETV6 (P41212 whole entry): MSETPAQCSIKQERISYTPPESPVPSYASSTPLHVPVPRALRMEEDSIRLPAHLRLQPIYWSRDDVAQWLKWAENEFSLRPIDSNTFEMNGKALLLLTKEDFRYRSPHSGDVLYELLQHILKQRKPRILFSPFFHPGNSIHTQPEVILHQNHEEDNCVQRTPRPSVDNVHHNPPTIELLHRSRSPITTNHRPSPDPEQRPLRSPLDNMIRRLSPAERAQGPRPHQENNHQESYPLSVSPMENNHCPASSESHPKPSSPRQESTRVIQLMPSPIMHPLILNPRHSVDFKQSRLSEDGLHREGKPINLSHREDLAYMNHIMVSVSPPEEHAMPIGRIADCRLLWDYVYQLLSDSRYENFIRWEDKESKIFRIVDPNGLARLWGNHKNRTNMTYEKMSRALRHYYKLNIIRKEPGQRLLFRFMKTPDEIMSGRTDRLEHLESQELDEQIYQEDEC

Turning to GTTGAC, the binding signal was 1.07 fold enrichment (6-mer frequency, TF over GST control) in experiment [1]; 1.09 fold enrichment (6-mer frequency, TF over GST control) in [2]; 1.06 fold enrichment (6-mer frequency, TF over GST control) in experiment [3]; 1.43 fold enrichment (6-mer frequency, TF over GST control) in [4]; 1.19 fold enrichment (6-mer frequency, TF over GST control) in [5]; 1.17 fold enrichment (6-mer frequency, TF over GST control) in experiment [6]. For the same sequence, the binding signal was 1.07 fold enrichment (6-mer frequency, TF over GST control) in [7]; 1.19 fold enrichment (6-mer frequency, TF over GST control) in experiment [8]; 1.04 fold enrichment (6-mer frequency, TF over GST control) in experiment [9]; 1.21 fold enrichment (6-mer frequency, TF over GST control) in experiment [10].
